Reference: PubChem BioAssay AID1159580 (chemical genetic matrix, 2015)
Screen size: about 5,500 compounds; about 2,000 (36%) were called active. Roughly 18% stayed inconclusive and do not appear here. Rule as the data show it: active = normalized growth mostly below about 0.91 (no sharp cut-off); inconclusive = no clear call, values can overlap the other calls; inactive = mostly above about 0.92. The list shows a part of the results.

Test: chemical genetic growth profiling, strain panel (AID 1159580);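 also: tested at 20 µM; growth read once vehicle control cultures reached saturation at 30 °C; 1 = growth at the plate median or of vehicle wells; lower values mean less growth of the strain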
Settings: growth OD
[1] = S. cerevisiae deletion strains, locus YAL013W, strain DEP1, hits give low values
[2] = S. cerevisiae deletion strains, locus YBR229C, strain ROT2, hits give low values
[3] = S. cerevisiae deletion strains, locus YDL101C, strain DUN1, hits give low values
[4] = S. cerevisiae deletion strains, locus YDR150W, strain NUM1, hits give low values
[5] = S. cerevisiae deletion strains, locus YEL061C, strain CIN8, hits give low values
[6] = S. cerevisiae deletion strains, locus YGR078C, strain PAC10, hits give low values
[7] = S. cerevisiae deletion strains, locus YHR030C, strain SLT2, hits give low values
[8] = S. cerevisiae deletion strains, locus YHR087W, strain rtc3, hits give low values
[9] = S. cerevisiae deletion strains, locus YJR043C, strain POL32, hits give low values
[10] = S. cerevisiae deletion strains, locus YJR075W, strain HOC1, hits give low values
[11] = S. cerevisiae deletion strains, locus YLR039C, strain RIC1, hits give low values
[12] = S. cerevisiae deletion strains, locus YLR058C, strain SHM2 (second series), hits give low values
[13] = S. cerevisiae deletion strains, locus YLR085C, strain ARP6, hits give low values
[14] = S. cerevisiae deletion strains, locus YLR262C, strain YPT6, hits give low values
[15] = S. cerevisiae deletion strains, locus YML094W, strain GIM5, hits give low values
[16] = S. cerevisiae deletion strains, locus YMR219W, strain ESC1, hits give low values
[17] = S. cerevisiae deletion strains, locus YNL128W, strain TEP1, hits give low values
[18] = S. cerevisiae deletion strains, locus YNL153C, strain GIM3, hits give low values
[19] = S. cerevisiae deletion strains, locus YNL298W, strain CLA4 (second series), hits give low values
[20] = S. cerevisiae deletion strains, locus YNL322C, strain KRE1, hits give low values
[21] = S. cerevisiae deletion strains, locus YNR030W, strain Alg12, hits give low values
[22] = S. cerevisiae deletion strains, locus YPL055C, strain LGE1, hits give low values
[23] = S. cerevisiae deletion strains, locus YPL241C, strain CIN2, hits give low values
[24] = S. cerevisiae deletion strains, locus YPR135W, strain CTF4, hits give low values

Measured: normalized growth

O=C(Nc1ccc(Cl)c(Cl)c1)c1ccccc1
inactive: [3] 0.931 | [4] 0.889 | [17] 0.933 | [18] 0.942
active: [1] 0.885 | [2] 0.892 | [5] 0.813 | [6] 0.84 | [7] 0.579 | [8] 0.846 | [9] 0.906 | [10] 0.771 | [11] 0.271 | [12] 0.876 | [13] 0.504 | [14] 0.318 | [15] 0.797 | [16] 0.895 | S. cerevisiae deletion strains, locus YMR307W, strain GAS1, hits give low values 0.453 | [19] 0.747 | [20] 0.8 | [21] 0.761 | [22] 0.754 | [23] 0.754 | [24] 0.406 | S. cerevisiae strains, strain wild type, hits give low values 0.908

S=C(NCc1cccnc1)Nc1ccccc1Cl
inactive: [1] 0.987 | [2] 1 | S. cerevisiae deletion strains, locus YCL061C, strain MRC1, hits give low values 0.988 | [3] 0.989 | [4] 0.953 | [5] 0.975 | [6] 0.989 | S. cerevisiae deletion strains, locus YGR229C, strain SMI1, hits give low values 0.991 | [8] 1.01 | [9] 0.984 | [10] 1.02 | [11] 0.939 | [12] 0.987 | [14] 0.982 | [15] 0.953 | [16] 0.992 | S. cerevisiae deletion strains, locus YMR263W, strain SAP30, hits give low values 0.968 | [17] 0.994 | [18] 0.98 | [19] 0.959 | [20] 1 | [21] 0.987 | S. cerevisiae deletion strains, locus YOL006C, strain TOP1, hits give low values 1 | [22] 0.961 | [23] 0.97 | [24] 0.745
active: [7] 0.538 | [13] 0.584
